The campaign covered roughly 69,000 compounds. About 8,600 (12%) showed an effect of 50% or more. The sample holds strong results, similar compounds and a random draw of the others, so the mix is not that of the screen.

The test system of the assay is Plasmodium berghei. Kind of assay: Screen against P. berghei liver stage (PbLuc), transformed with Luciferase, at 10uM. The class given is functional, HepG2. As to conditions: tested at 10 uM.
Consider `CN1CCOC(C(=O)Nc2nc(-c3ccccc3F)n[nH]2)C1` (centres undefined), for which the INHIBITION turned out to be -35.9%.
Then `CSCCC(=O)N1CCN(CC(O)C(C)(C)C)CC1` (centres undefined), with -46.4%; and `CC(C)CNc1nc(C(=O)/N=c2\[nH]nc(C(C)(C)C)s2)cs1`, with 11.5%.
Then `CCCNC(=O)c1c(-n2cnnn2)sc2c1CCC2`, with 26.1%; and `Cc1cnc(C(=O)N2CCc3ncnc(-c4cnn(C)c4)c3CC2)cn1`, with -3.33%.
Under `Cc1cc(C)cc(N2CCN(Cc3cccc(CCN)c3)CC2=O)c1` stands 2.18%.
As to `CC(C)Nc1cc(N2CCC(n3cc(CCO)nn3)CC2)ncn1`, the INHIBITION came out at 19.3%.
For the compound `CN1C(=O)c2ccc(C(=O)N(Cc3cnn(C)c3)C3CC3)cc2C1=O`, the INHIBITION is 23.8%.
Turning to `CN(C)c1cc(C2CCCN2C(=O)c2ccc(=O)n(C)c2)ccn1` (centres undefined), the INHIBITION was determined as -76.7%.
Then `CN1CC2(CCN(CCCOCc3ccccc3)CC2)OC1=O`, with 42.8%.
Then `COCCC(=O)N(C)CCC1=CCN(C)CC1`, with -6.274%; and `COc1cc(C(=O)N2CCCC(CNS(C)(=O)=O)C2)ccc1C` (centres undefined), with 7.12%; and `Cn1cc(N2CCC3(CCN(Cc4nccs4)C3)C2=O)cn1` (centres undefined), with 26.2%.
Then `Cn1nc(C2CCN(C(=O)Cc3ccsc3)CC2)c2cccnc21`, with 28%; and `CCSCCn1cc(-c2nccs2)nn1`, with -17.5%.
With `O=C(c1cc[nH]n1)N1CC[C@@H]2CN(Cc3ccccc3)S(=O)(=O)[C@@H]2CC1`, the INHIBITION is given as -23.3%.
Under `O=C(O)c1ccc(S(=O)(=O)Nc2ccccc2F)c(F)c1` stands 14.8%; under `CC(=O)N1CCCC(c2ccc(C(N)=O)cn2)C1` (centres undefined), 40%.
With `CC1CCN(C(=O)NCC(=O)N(C)CC(F)(F)F)C1` (centres undefined), the INHIBITION is 18.6%.
Regarding `O=C(Cn1cc(-c2ccccc2)ncc1=O)Nc1ccncc1`, the INHIBITION amounted to 0.547%.
Under `COc1ccc(C(C)N(C)Cc2c(C3CC3)[nH]c3ncccc23)cc1` (centres undefined) stands 44.8%.
In the case of `O=C(CCn1cncn1)N1C[C@@H]2CC[C@H]1CN(Cc1ccncc1)C2`, the INHIBITION is 22.4%.
Then `CCCc1cc(NC(=O)c2ccc(Cl)c(N3CCNC3=O)c2)n[nH]1`, with -26.4%; and `CN(CC(F)(F)F)C(=O)CNC(=O)N1CCCC(C(F)(F)F)C1` (centres undefined), with 18.6%; and `COCCNC(=O)c1sccc1N(C)S(=O)(=O)c1ccc(Cl)cc1`, with 51.6%.
Under `Cc1nc(CN2Cc3nccn3CC(COCC3CC3)C2)cs1` (centres undefined) stands 41.2%; under `O=c1c2c(ncn1CCO)nc1n2CCC1`, 1.98%; under `Clc1ccc(C(CNCc2cccnc2)n2cccn2)cc1` (centres undefined), -4.56%.
On to `O=C1CCCN1Cc1ncn2c1CN(C(=O)NC1CCCC1)CCC2`, for which the INHIBITION was determined as -56.2%.
As to `Oc1ccc([C@H]2Oc3cc(O)cc(O)c3C[C@@H]2O)cc1`, the INHIBITION is 7.5%.
Then `CCn1ccnc1CN1CCN(Cc2ccc(C#N)cc2)CC1`, with 48.1%.
Then `O=S(=O)(C1CC1)N1CCC2(CC1)CC(Oc1cccnc1)CO2` (centres undefined), with 26.7%; and `O=C(NCCC(=O)N1CCCc2ccccc21)c1c(F)cccc1F`, with -57.4%.
Under `Cn1cnc2c1CCN(Cc1ccc(Cl)c3cccnc13)C2` stands 31.1%; under `COC1[C@@H]2CC[C@H]1CN(c1nc(C)nc3sccc13)C2` (some centres undefined), 72.6%.
As for `Cc1cccc2c(=O)c(C(=O)N3CCCC4(CN(C)C(=O)O4)C3)c[nH]c12` (centres undefined), the INHIBITION was 60.1%.
Then `CCS(=O)(=O)N(C)C1CCN(C(=O)c2cccc(Cl)c2)CC1`, with 61.8%.
Under `Cn1ccc2ccnc(CC3CN(C(=O)c4cscn4)C3)c21` stands 3.91%.
As to `COCc1ccccc1NCc1csc(NC(C)=O)n1`, the INHIBITION is on record as 89%.
In the case of `CCOCCCNC(=O)c1cn(CC)nc1C`, the INHIBITION worked out at 11.8%.
Under `CCc1noc(CN2CCN(CCO)CC2)n1` stands 15.8%; under `OCCNc1cc(N2CCC(n3cc(C4CCCC4)nn3)CC2)ncn1`, 28%.
Then `CC(C)C(=O)NC1CCCN(C(=O)c2ccc(O)c(Cl)c2)C1` (centres undefined), with 66.2%; and `COc1ccc2c(c1)OCC(CNC(=O)c1ccncc1)C2` (centres undefined), with 4.2%.
Then `Cn1c(=O)oc2cc(Nc3nccnc3C#N)ccc21`, with 36.5%; and `CC(C)(C)c1oc(C(N)=O)cc1CN1CCCCC1CN1CCOCC1` (centres undefined), with 48.5%; and `Cc1ccc(N2CC[C@@H]3[C@@H]2CCN3C(=O)Cc2ccsc2)nn1`, with 55.7%.
Turning to `CC(C)c1cc(CN(C)C(=O)CN2CCCCC2=O)no1`, the INHIBITION is 15.4%.
Under `CC(CNC(=O)c1ccc(Cl)cc1F)N1CCCC1` (centres undefined) stands 51.4%.
Under `CN1CCCC(C(=O)N2CCC(Oc3ncccn3)CC2)C1` (centres undefined) stands 30.5%; under `CCN1CCC2(CCN(Cc3nccs3)CC2)C1=O`, -28.8%.
Then `Cc1cc(NC(=O)Cn2ncc(Br)c2C)no1`, with 15.9%.
`Cc1noc(C2CCN(C(=O)C3CCCO3)CC2)n1` (centres undefined): the INHIBITION is 35.6%.
Then `CS(=O)(=O)N1CC[C@H]2O[C@H](C(=O)NCc3cccnc3)CC[C@H]21`, with 11.4%; and `O=C(c1coc(COc2ccccc2F)n1)N1CCCO1`, with -4.235%.
Under `Clc1ccc2oc(C3CCN(Cc4cccnc4)CC3)nc2c1` stands 73.4%.
Under `Cn1ccc2cc(C(=O)N3CC[C@@]4(O)CCCC[C@H]4C3)ccc21` stands -4.87%; under `CCc1ccc(C2CCCN2C(=O)NCC(=O)NCC(C)C)o1` (centres undefined), 60.4%.
For the compound `CCOCC(=O)N1CCC2(CC1)CC(c1ccccc1)CO2` (centres undefined), the INHIBITION stood at 38.5%.
Then `CC(CNC(=O)N1CCNC(=O)CC1)Cc1cccs1` (centres undefined), with 51.1%; and `Cc1cc(C(=O)N2CCC3(C2)CN(c2cccnc2)C(=O)CN3C)[nH]n1` (centres undefined), with 22.4%; and `Cn1ccnc1CCNS(=O)(=O)c1cccnc1`, with 38.6%.
As for `Cc1c(C(=O)N2CCOCC2)n(C)c2ccc(Cl)cc12`, the INHIBITION was -1.3%.
Then `Cc1noc(CN2CC=C(c3c[nH]c4ncccc34)CC2)n1`, with 74.7%; and `O=C(CCCn1ccnc1)N1CCC2(CC1)[C@H](O)C[C@@H]2OCCO`, with 18%; and `Cc1cc(C(=O)N2CCC(Nc3cccnc3)CC2)c(C)s1`, with -19.5%.
Then `Cc1cc2n(n1)CC(CNCc1ccc(Oc3ccccc3)nc1)CN2` (centres undefined), with 21.55%; and `Cc1nn(C)c(Cl)c1C1CCCN1C(=O)c1ccc(C(N)=O)cn1` (centres undefined), with 84.3%.
Under `CC(C)c1cc(C(=O)N2CCC3(CCc4ccccc4C(=O)N3)C2)no1` (centres undefined) stands 2.415%; under `CC(=O)N1CCOCC2(C1)CN(S(C)(=O)=O)CCO2` (centres undefined), 18.7%; under `CC(C)CCN1CCC2(CNS(=O)(=O)c3cccnc3O2)C1` (centres undefined), 67.3%.
On to `Cc1nc2ccc(C(=O)N(CCC#N)CCC#N)cc2nc1C`, for which the INHIBITION stood at -37.4%.
Under `CC(C)(N)C(=O)N1CCCC1c1cncc(Oc2ccccc2)n1` (centres undefined) stands 26.3%.
As to `COc1ccc2cnn(CC(=O)NCC3CCCO3)c(=O)c2c1OC` (centres undefined), the INHIBITION amounted to 34.5%.
Under `O=C(c1cc(C2CC2)on1)N1CCCC(n2cncn2)C1` (centres undefined) stands 56.6%; under `CC(C)c1noc(CCC(=O)N2CCN(Cc3ccncc3)CC2)n1`, 37.9%; under `O=C(c1ccsc1)N1CCOC2(CCN(Cc3cccnc3)CC2)C1`, -9.67%.
Regarding `Cc1ccc(CC(=O)N2Cc3nccn3CC(CN(C)C)C2)cc1` (centres undefined), the INHIBITION is 10.1%.
For `Cn1c(N2CCOCC2)nc2cc(C(=O)NCC(F)(F)F)ccc21`, the INHIBITION turned out to be 20.9%.
On to `c1csc(C(CNCc2cccc3c2OCO3)N2CCOCC2)c1` (centres undefined), for which the INHIBITION is reported as 61.9%.
Then `O=C(COCC1CC1)N1CCCC(n2cccn2)C1` (centres undefined), with 8.48%.
Then `CC(=O)c1nn(-c2ccccc2)c(C)c1C(C)=O`, with 10.6%.
Under `CC(=O)c1cc(CC(=O)NCc2ccc(F)cc2)cs1` stands -38.2%; under `CCc1ccc(S(=O)(=O)NCCC(O)c2ccoc2)s1` (centres undefined), 15.4%; under `CCS(=O)(=O)N1CCC2(CN(C(=O)c3cn(C)cn3)C2)C1`, -28.2%.
`CC1CN(C(=O)NCc2cccc(C#N)c2)CCN1CC(F)(F)F` (centres undefined): the INHIBITION is on record as 19%.
Then `Cc1cc(NC(=O)CN2CCn3c(nnc3C(C)C)C2)on1`, with -0.219%.
Under `Cc1nn(C)c2nc(N(Cc3ccccn3)CC3CCCO3)sc12` (centres undefined) stands 3.17%; under `CS(=O)(=O)N[C@@H]1CCO[C@]2(CCN(C(=O)c3cnccn3)C2)C1`, 32.4%.
Then `CC[C@@H]1N(Cc2nccs2)CCC[C@]12CCC(=O)N2CCOC`, with 16.4%; and `COCc1ncc(CN2CCC(Oc3ccc(OC)cc3)CC2)cn1`, with 56%.
On to `COc1cccc(Cn2c(=O)n(C)c(=O)c3sccc32)c1`, for which the INHIBITION worked out at 50.5%.
As to `CCOC1CCCN(C(=O)c2nn(-c3ccccc3F)cc2O)C1` (centres undefined), the INHIBITION was determined as 11.2%.
Then `CC(=O)N1CCc2[nH]cnc2C12CCN(C(=O)Cc1cccs1)CC2`, with 61.5%; and `O=C(O)c1ccccc1-c1ccc(CNC(=O)C2CCOCC2)cc1`, with 56.6%.
Then `CN(C)Cc1cc(=O)n2c(n1)CN(C(=O)Cc1cccs1)CCC2`, with 27.6%.
In the case of `Cc1cc2nc(O)c(O)nc2cc1S(=O)(=O)NC1CC1`, the INHIBITION came out at 60.7%.
Under `Cc1cc(C(=O)N2CCO[C@H]3[C@H](Oc4ccccn4)CC[C@@H]32)c(C)[nH]1` stands 32.1%.
Then `Cc1ccc(S(=O)(=O)N2CC[C@@H](O)C2)c(F)c1`, with 2.25%; and `O=C1OCCC1N1CCN(c2ccc(O)cc2)CC1` (centres undefined), with 43.1%; and `CN(C)C(=O)c1cccc(CN2CCN(CC(O)C(C)(C)C)CC2)c1` (centres undefined), with -13.5%.
Under `CCN(Cc1noc(CC(C)C)n1)Cc1ccccc1C(=O)O` stands 58.2%.
Consider `Cn1cc(C2CCCN2C(=O)c2ccc(Br)o2)cn1` (centres undefined), for which the INHIBITION worked out at 12.2%.
Take `CSCc1cccc(S(=O)(=O)Nc2cc(C)on2)c1`: the INHIBITION is 8.7%.
Take `COc1ccc(-c2nc(C#N)c(N(C)C)o2)cc1S(=O)(=O)N1CCCC1`: the INHIBITION was -35.5%.
Turning to `O=C(c1cncnc1)N1Cc2ccccc2OC2(CCOCC2)C1`, the INHIBITION is -33.4%.
`COC[C@H]1CC[C@H]2[C@H](CCN2S(=O)(=O)c2ccccc2)O1`: the INHIBITION was 4.68%.
Then `CN(C)CC(=O)NC1CC(C)(C)Cc2nc(C(C)(C)C)ncc21` (centres undefined), with 43.6%; and `c1cc(CN2Cc3nnn(CC4CC4)c3C(COCC3CC3)C2)co1` (centres undefined), with 29.6%.
Under `Cc1ccc(CNC(=O)NC2CCCc3c2cnn3CCO)cn1` (centres undefined) stands 53.4%.
Consider `CC(O)c1cccc(OCc2ccon2)c1` (centres undefined), for which the INHIBITION is given as 74.3%.
Under `COc1ccc(Cl)cc1NCC(=O)NCc1cccnc1OC` stands -12.2%; under `O=C(NCCN1CCCCCC1=O)Nc1cccnc1-n1cccn1`, -15.4%.
Then `Cn1cc(C2CCCN2C(=O)CCCOc2ccccc2F)cn1` (centres undefined), with 0.914%.

The values are drawn from ChEMBL document CHEMBL4513216, “Probing the Open Global Health Chemical Diversity Library for Multistage-Active Starting Points for Next-Generation Antimalarials” (ACS Infect Dis, 2020).
